Measurements from the supplement of paper PMC10338343.
± gives the standard deviation.

These sequences were tested on MILI (PIWIL2) piRISC loaded with L1MC piRNA (26 nt) (assay: pre-steady-state target cleavage rate (min^-1); guide: L1MC piRNA 5'p-UAACUAAAUACUAUGCAAGCUGUAGG; MIWI and MILI are mouse PIWI proteins and EfPiwi is from a freshwater sponge; tags in brackets are library labels; higher = faster piRNA-guided slicing of the target). Conditions: auxiliary factor: 500 nM mouse GTSF1.
How it was run: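 The pre-steady-state cleavage rate was derived from a burst-and-steady-state fit of Cleave-'n-Seq data. For these assays, 1 nM active affinity-purified piRISC loaded with a single synthetic guide was mixed with […] a transcribed, DNA-blocked target RNA library in HEPES–potassium acetate buffer at 33 °C, with or without 500 nM GTSF1 partner protein, for 0–8 or 0–960 min. Sequencing counts of uncleaved targets were normalised to depth and to weakly complementary targets, and k3 was capped at 0.0001 min^-1 after three trials were pooled.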
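Also: 1 nM active piRISC with 0.1 nM target library at 33 °C single turnover.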

| Sequence | pre-steady-state target cleavage rate |
| --- | --- |
| UCCUCCUACUGCUUGCAUAGUUUUUAGUUA | 0.0525 ± 0.0085 |
| UCCUGGAUCACCAUGCAUAGUAUUUAGUUA | 0.14 ± 0.019 |
| UCCUGGUACAGCUUGCCAUAGUAUUUAGUUA | 0.224 ± 0.059 |
| UCCUGGUACAGCUUGCAUAGUAUUUAUUUA | 0.166 ± 0.037 |
| UCCUCCUACAGGUUGCAAAGUAUUUAGUUA | 0.142 ± 0.0086 |
| UCCUGGAUGUGCUUGCAUAGUAUUUGGUUA | 0.131 ± 0.013 |
| UCCUGGAUCAGCUUGCAUAGUCUUUAGUUA | 0.191 ± 0.011 |
| UCCUGCUACAGCUUGCAAGUAUUUAGUUA | 0.138 ± 0.017 |
| UCCUGCUACAGCUUGCAUAGUAGUUUAGUUA | 0.239 ± 0.032 |
| UCCUCCUACAGCUUGCAUAGUAUUUAGUUU [g2:g26:cont:t1U] | 0.35 ± 0.02 |
| UCCUCCUAGAGCAUGCAUAGUAUUUAGUUA | 0.2 ± 0.019 |
| UCCUGGAACAGCUUGCAUAGUAUAUAGUUA | 0.296 ± 0.029 |
| UCCUGGAUGAGCUUGUAUAGUAUUUAGUUA | 0.181 ± 0.015 |
| UCCUCCUACAGCCUGCAUAGUAUUUAGUUA | 0.287 ± 0.018 |
| UCCUGCUACAGCUUGCAUAGUAUUAUAGUUA | 0.189 ± 0.021 |
| UCCUGCUACAGCUUGCUUAGUAUUUAGUUA | 0.248 ± 0.013 |
| UCCUGGAUCAGCUUGCAAAGUAUUUAGUAA | 0.12 ± 0.0069 |

Same assay, conditions: auxiliary factor: none (no GTSF1)

| Sequence | pre-steady-state target cleavage rate |
| --- | --- |
| UCCUGCUACAGCUUGCAUAGUAUUAGUUA | 0.0027 ± 0.0027 |
| UCCUGGAUCAGCUAGGAUAGUAUUUAGUUA | 0.00609 ± 0.0017 |
| UCCUGGUACAGCUUGCAUAGUACUUAGUUA | 0.00401 ± 0.0032 |
| UCCUGGAUGUGCUUGCAUAGUAUAUUAGUUA | 0.00381 ± 0.0027 |
| UCCUGCUACAGCAUGGAUAGUAUUUAGUUA | 0.00639 ± 0.0031 |
| UCCUGGAACAGCUUGCAUAGUAUUAUAGUUA | 0.00335 ± 0.0027 |
| UCCUGGAUCACCUUGCAUAGUAUUUAGUUA | 0.00706 ± 0.0023 |
| UCCUGCUACAGCAUGCAUAGUAUUUAGUUA | 0.00853 ± 0.003 |
| UCCUGCUUCAGCUUGCAUAGUAUAUAGUUA | 0.00438 ± 0.002 |
| UCCUGGAUGUCGUUUGCAUAGUAUUUAGUUA | 0.00976 ± 0.0036 |
| UCCUGCUACAGCUUCCUUAGUAUUUAGUUA | 0.00547 ± 0.0019 |
| UCCUGCUACAGCUAGCAAAGUAUUUAGUUA | 0.00463 ± 0.0024 |
| UCCUCCUACAGCUUGCAUAGUAUUUAGUUA [g2:g26:cont:t1A] | 0.0103 ± 0.003 |
| UCCUGCUACAGCUUGCAUAGUAUUUAGUUC [g2:g25:cont:t1C] | 0.0145 ± 0.0033 |
| UCCUGGAUCAGCUUGCUUAGUAAUUAGUUA | 0.00689 ± 0.0022 |
| UCCUGGAUGAGCUUGCAUCGUAUUUAGUUA | 0.00554 ± 0.0025 |
| UCCUGGUACAGCUUGCAUAGUAUGUUAGUUA | 0.00462 ± 0.0027 |
| UCCUGGAUCGCUUGCAUAGUAUUUAGUUA | 0.00599 ± 0.0021 |
| UCCUGGAUCAGCUUGCAUAGUAUUUAUGUUA | 0.00471 ± 0.0027 |
| UCCUGCUACGCUUGCAUAGUAUUUAGUUA | 0.0067 ± 0.0024 |

| Sequence | pre-steady-state target cleavage rate |
| --- | --- |
| UCCUCCUACAGGUUGCAUAGUAAUUAGUUA | 0.00589 ± 0.0017 |
| UCCUGGAUGAGCUUGCUUAGUAUUUAGUUA | 0.00685 ± 0.0025 |
| UCCUGCUACAGCUUAGCAUAGUAUUUAGUUA | 0.0072 ± 0.0026 |
| UCCUCCUACUGCUUGCAUAGUUUUUAGUUA | 0.00424 ± 0.002 |
| UCCUGGAUCACCAUGCAUAGUAUUUAGUUA | 0.00489 ± 0.0025 |
| UCCUGGUACAGCUUGCCAUAGUAUUUAGUUA | 0.00532 ± 0.0033 |
| UCCUGGUACAGCUUGCAUAGUAUUUAUUUA | 0.0109 ± 0.0041 |
| UCCUCCUACAGGUUGCAAAGUAUUUAGUUA | 0.00921 ± 0.002 |
| UCCUGGAUGUGCUUGCAUAGUAUUUGGUUA | 0.01 ± 0.0034 |
| UCCUGGAUCAGCUUGCAUAGUCUUUAGUUA | 0.00789 ± 0.0024 |
| UCCUGCUACAGCUUGCAAGUAUUUAGUUA | 0.00374 ± 0.0027 |
| UCCUGCUACAGCUUGCAUAGUAGUUUAGUUA | 0.0034 ± 0.0024 |
| UCCUCCUACAGCUUGCAUAGUAUUUAGUUU [g2:g26:cont:t1U] | 0.0339 ± 0.0087 |
| UCCUCCUAGAGCAUGCAUAGUAUUUAGUUA | 0.00564 ± 0.0018 |
| UCCUGGAACAGCUUGCAUAGUAUAUAGUUA | 0.00847 ± 0.0025 |
| UCCUGGAUGAGCUUGUAUAGUAUUUAGUUA | 0.0088 ± 0.0033 |
| UCCUCCUACAGCCUGCAUAGUAUUUAGUUA | 0.0111 ± 0.0024 |
| UCCUGCUACAGCUUGCAUAGUAUUAUAGUUA | 0.00585 ± 0.0024 |
| UCCUGCUACAGCUUGCUUAGUAUUUAGUUA | 0.00684 ± 0.0021 |
| UCCUGGAUCAGCUUGCAAAGUAUUUAGUAA | 0.00426 ± 0.0026 |
